Among the data in PubChem BioAssay are viability values, retold here.

Results filed as inconclusive are left out. The source made the active and inactive calls.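 Rule for the calls: active = viability at or below 27.92% in each of two runs, the all-compound median minus 4 SD; inconclusive = no clear call, values can overlap the other calls; inactive = the rest.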

A short description of this test: growth suppression of PTEN-deleted HCT116, pilot screen, cell-based, HCT116 clonal line, CellTiter-Glo (AID 824).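 Note: 0% = 20 µM Hyamine control and 100% = vehicle cell control.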 The conditions noted are these: 60 h, at 10 µM, active compounds read low.
Take `O=C(CSc1nc2c(cnn2-c2ccc(F)cc2)c(=O)[nH]1)N1CCCCCC1`: the viability is 93% (inactive).

On to `CCNc1nnc(-c2ccccc2OC)s1`, for which the viability was 103% (inactive).

`O=[n+]1c2c(n([O-])c3c1CCCC3)CCCCC2`: the viability is 99.5% (inactive).

As to `O=C(O)C1C(c2ccccc2)C(C(=O)OCc2ccco2)C1c1ccccc1` (stereo not given), the viability was 88.3% (inactive).

On to `CCOC(=O)Cc1nnc(NC(=O)C(CC)Sc2nc(C)cc(=O)[nH]2)s1` (stereo not given), for which the viability is 96.7% (inactive).

For `Cc1ccc(OCCSc2cc(C)nc(N)n2)cc1`, the viability was 96% (inactive).

Consider `O=C(NCCN1CCCC1)c1ccc(CS(=O)(=O)c2c(Cl)cccc2Cl)o1`, for which the viability was 102% (inactive).

In the case of `O=P(O)(CCc1ccccn1)CN1CCOCC1`, the viability was 92.5% (inactive).

With `CCOC(=O)CN1Cc2cccc(C(=O)O)c2C1=O`, the viability is 96.3% (inactive).

As to `CC(C)=C(NC(=O)c1ccccc1)C(=O)NCCCC(=O)O`, the viability is 103% (inactive).

Consider `Cc1c(NS(=O)(=O)c2ccccc2)cc(Cl)c(O)c1C`, for which the viability is 93.5% (inactive).

Take `O=C(CN1C(=O)CSc2ncccc21)NCCN1CCOCC1`: the viability is 99.7% (inactive).

In the case of `CC/C(=C\C(=O)c1ccncc1)Nc1ccc(O)cc1`, the viability was 83.7% (inactive).

On to `Cn1c(=O)c2cc(NCc3ccccc3)nnc2n(C)c1=O`, for which the viability is 58.8% (inactive).

In the case of `Cc1oc2cc(O)ccc2c(=O)c1Oc1ccccc1Br`, the viability is 84.4% (inactive).

For `Cc1ccnc(NC2c3ccccc3C(=O)N2Cc2ccccc2Cl)c1` (stereo not given), the viability is 86.8% (inactive).

Regarding `CCN=C(Nc1ccc2c(c1)OCO2)SC1CC(=O)N(c2ccccc2F)C1=O` (stereo not given), the viability is 95.9% (inactive).

Turning to `CC1(C(=O)NCc2cccnc2)CCC(=O)N1CCc1ccccc1` (stereo not given), the viability is 102% (inactive).

With `Cc1nc2ccc(S(=O)(=O)NC(C(=O)N3CCC(C)CC3)C(C)C)cc2s1` (stereo not given), the viability was 89% (inactive).

For `Fc1ccc(-c2nnc(-c3ccc(Cl)cc3Cl)o2)cc1`, the viability was 64.2% (inactive).

`COc1ccc(-c2[nH]c(-c3ccc(F)cc3)nc2SCC(=O)NCc2ccco2)cc1OC`: the viability is 92.9% (inactive).

With `NC(=O)c1ccc(N2CCCCC2)c(N2C(=O)C3C4C=CC(C4)C3C2=O)c1` (stereo not given), the viability was 92.6% (inactive).

Regarding `Cc1n[nH]c(C)c1S(=O)(=O)N(CC(=O)N1CCc2ccccc21)c1ccc(C(C)C)cc1`, the viability was 83.3% (inactive).

Consider `CC(C)Oc1ccc(/C(O)=C2/C(=O)C(=O)N(CCCN3CCOCC3)C2c2ccncc2)cc1` (stereo not given), for which the viability was 89.3% (inactive).

For `COc1ccc(C)cc1NC(=O)C1CCCN(S(=O)(=O)c2c(C)noc2/C=C/N(C)C)C1` (stereo not given), the viability was 100% (inactive).

Consider `COc1ccc(NC(=O)c2c(-c3ccccc3)noc2C)c(OC)c1`, for which the viability was 92.6% (inactive).

Take `CC(Sc1nnc(Cn2c(=O)sc3ccccc32)n1C)c1ccccc1` (stereo not given): the viability was 96.3% (inactive).

As to `Brc1ccc(-c2noc(CCc3ccccc3)n2)o1`, the viability was 96.9% (inactive).

With `CN1CCc2c(sc3c2C(=O)NC(c2ccc(-c4cccc(Cl)c4)o2)N3)C1` (stereo not given), the viability was 87.7% (inactive).

As to `CC(OC(=O)c1cc[n+]([O-])cc1)C(=O)Nc1ccc(Cl)cn1` (stereo not given), the viability was 98.3% (inactive).

Regarding `CCOc1ccc(S(=O)(=O)Nc2ccccc2C(=O)NCC2CCCO2)cc1` (stereo not given), the viability is 95.5% (inactive).

For `Cc1cc(N2CCN(C3CCCCC3)CC2)nc2cccc(O)c12`, the viability was 62.8% (inactive).

Turning to `CCCN(CC1CC1)S(=O)(=O)c1ccc(S(N)(=O)=O)cc1`, the viability was 90.3% (inactive).

In the case of `COc1ccccc1CNC(=O)c1cnc2sccn2c1=O`, the viability is 90.3% (inactive).

Turning to `NC(=O)C1CCN(CCCNC2CC(=O)N(Cc3ccc(N4CCCC4=O)cc3)C2=O)CC1` (stereo not given), the viability is 98.7% (inactive).

In the case of `Cc1ccc(C2=[N+]([O-])C3(CCCCC/C3=N\O)N(O)C2(C)C)o1` (stereo not given), the viability is 93.7% (inactive).

Take `NC(=O)C1(N2CCCCC2)CCN(C(=O)c2ccccc2)CC1`: the viability is 90.4% (inactive).

In the case of `CCOc1ccc(Cc2nnc(SCC(=O)c3ccc(OC)cc3)o2)cc1`, the viability is 70.3% (inactive).

For the molecule `CC(C)CCNC(=O)CCS(=O)(=O)c1cccc2nonc12`, the viability was 103% (inactive).

With `CCn1c(=O)cc(OCC(=O)N2CCc3ccccc32)c2ccccc21`, the viability is 89.9% (inactive).
